For test [1], the target named is BDNF/NT-3 growth factors receptor (Homo sapiens) (UniProt Q16620). To be noted: at 10 µM.
The target of test [2] is T1, Tyrosine-protein kinase TXK (Homo sapiens) (UniProt P42681).
T1 sequence (whole entry): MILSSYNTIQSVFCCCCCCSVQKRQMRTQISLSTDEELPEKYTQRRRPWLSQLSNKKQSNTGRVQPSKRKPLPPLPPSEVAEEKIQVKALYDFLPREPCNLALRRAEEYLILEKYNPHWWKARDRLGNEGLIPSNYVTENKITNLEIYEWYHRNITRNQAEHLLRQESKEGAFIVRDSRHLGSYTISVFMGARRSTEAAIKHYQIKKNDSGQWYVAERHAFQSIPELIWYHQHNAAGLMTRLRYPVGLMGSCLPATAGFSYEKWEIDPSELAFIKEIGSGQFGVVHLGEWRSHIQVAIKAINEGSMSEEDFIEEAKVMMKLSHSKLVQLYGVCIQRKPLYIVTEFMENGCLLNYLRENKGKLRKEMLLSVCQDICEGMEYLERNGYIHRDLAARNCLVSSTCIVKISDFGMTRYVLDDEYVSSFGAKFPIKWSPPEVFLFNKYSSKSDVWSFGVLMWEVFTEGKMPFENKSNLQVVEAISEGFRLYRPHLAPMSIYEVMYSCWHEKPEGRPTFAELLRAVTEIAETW
The settings on record: at 1 µM.

Test [3] concerns the target T1, Tyrosine-protein kinase TXK (Homo sapiens). To be noted: at 10 µM.
Test [4] addresses T2, Serine/threonine-protein kinase ULK2 (Homo sapiens) (UniProt Q8IYT8).
T2 sequence (whole entry): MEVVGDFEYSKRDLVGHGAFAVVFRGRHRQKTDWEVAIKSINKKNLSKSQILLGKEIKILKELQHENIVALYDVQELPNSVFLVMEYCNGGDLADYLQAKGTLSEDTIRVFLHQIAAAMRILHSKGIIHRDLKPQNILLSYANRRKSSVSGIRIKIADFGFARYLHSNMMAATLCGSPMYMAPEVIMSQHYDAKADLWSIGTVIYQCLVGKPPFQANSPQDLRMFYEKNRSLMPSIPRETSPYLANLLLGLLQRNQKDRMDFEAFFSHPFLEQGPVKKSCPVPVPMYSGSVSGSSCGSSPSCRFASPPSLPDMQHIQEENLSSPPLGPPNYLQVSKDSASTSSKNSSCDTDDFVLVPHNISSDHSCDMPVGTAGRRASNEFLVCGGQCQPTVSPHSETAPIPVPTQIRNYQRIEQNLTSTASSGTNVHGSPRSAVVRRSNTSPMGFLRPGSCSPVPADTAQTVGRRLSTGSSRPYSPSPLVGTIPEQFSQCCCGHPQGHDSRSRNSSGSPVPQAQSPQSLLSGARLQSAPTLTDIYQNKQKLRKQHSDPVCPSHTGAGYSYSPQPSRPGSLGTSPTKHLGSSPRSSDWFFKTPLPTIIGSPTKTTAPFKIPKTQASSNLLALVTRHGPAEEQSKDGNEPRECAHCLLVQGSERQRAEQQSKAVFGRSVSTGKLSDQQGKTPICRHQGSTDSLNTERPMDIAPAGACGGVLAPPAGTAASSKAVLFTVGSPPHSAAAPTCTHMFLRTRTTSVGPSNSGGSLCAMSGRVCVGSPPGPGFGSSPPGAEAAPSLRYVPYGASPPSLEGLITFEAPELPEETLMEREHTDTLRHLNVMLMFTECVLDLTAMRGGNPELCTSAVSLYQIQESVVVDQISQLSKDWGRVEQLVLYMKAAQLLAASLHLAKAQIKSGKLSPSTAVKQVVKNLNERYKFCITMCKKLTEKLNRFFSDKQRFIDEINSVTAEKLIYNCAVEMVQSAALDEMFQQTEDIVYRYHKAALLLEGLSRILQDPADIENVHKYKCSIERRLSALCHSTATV
The settings on record: at 1 µM.

Test [5] deals with T3, Serine/threonine-protein kinase ULK3 (Homo sapiens) (UniProt Q6PHR2).
T3 sequence (whole entry): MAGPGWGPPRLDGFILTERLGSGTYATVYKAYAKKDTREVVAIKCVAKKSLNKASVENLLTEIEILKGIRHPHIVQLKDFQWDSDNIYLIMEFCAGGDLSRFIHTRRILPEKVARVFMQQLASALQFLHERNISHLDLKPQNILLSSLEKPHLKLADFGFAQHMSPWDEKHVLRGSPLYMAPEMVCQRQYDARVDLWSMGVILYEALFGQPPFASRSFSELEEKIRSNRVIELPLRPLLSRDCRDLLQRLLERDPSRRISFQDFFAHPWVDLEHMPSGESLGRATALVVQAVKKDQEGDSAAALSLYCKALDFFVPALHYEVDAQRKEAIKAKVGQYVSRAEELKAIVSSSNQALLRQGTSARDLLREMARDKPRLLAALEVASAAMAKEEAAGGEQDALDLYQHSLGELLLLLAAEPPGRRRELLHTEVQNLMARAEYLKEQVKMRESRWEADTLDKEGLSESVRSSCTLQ
To be noted: at 1 µM.

Test [6] addresses T3, Serine/threonine-protein kinase ULK3 (Homo sapiens). The settings on record: at 10 µM.
Test [7] deals with Serine/threonine-protein kinase VRK2 (Homo sapiens) (UniProt Q86Y07). The settings on record: at 1 µM.
Serine/threonine-protein kinase VRK2 (Homo sapiens), sequence (Q86Y07 whole entry): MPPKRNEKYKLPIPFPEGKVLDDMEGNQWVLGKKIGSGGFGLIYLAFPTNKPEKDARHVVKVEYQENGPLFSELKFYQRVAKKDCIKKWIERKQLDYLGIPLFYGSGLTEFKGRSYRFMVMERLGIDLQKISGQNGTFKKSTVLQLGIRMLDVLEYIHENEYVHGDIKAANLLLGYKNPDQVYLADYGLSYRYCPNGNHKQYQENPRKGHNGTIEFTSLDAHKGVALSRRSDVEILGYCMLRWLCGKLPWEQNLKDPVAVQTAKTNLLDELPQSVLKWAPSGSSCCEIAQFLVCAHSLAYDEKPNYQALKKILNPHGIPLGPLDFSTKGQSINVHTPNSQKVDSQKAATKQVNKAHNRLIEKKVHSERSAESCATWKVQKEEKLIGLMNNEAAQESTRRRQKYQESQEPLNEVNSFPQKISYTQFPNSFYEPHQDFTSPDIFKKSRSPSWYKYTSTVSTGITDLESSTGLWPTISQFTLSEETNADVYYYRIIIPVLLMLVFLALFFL
Test [8] addresses Serine/threonine-protein kinase WNK2 (Homo sapiens) (UniProt Q9Y3S1). The settings on record: at 1 µM.
Test [9] deals with T2, Serine/threonine-protein kinase ULK2 (Homo sapiens). The settings on record: at 10 µM.
Test [10] addresses Serine/threonine-protein kinase VRK2 (Homo sapiens) (UniProt Q86Y07). To be noted: at 10 µM.

Serine/threonine-protein kinase WNK2 (Homo sapiens), sequence (Q9Y3S1 whole entry): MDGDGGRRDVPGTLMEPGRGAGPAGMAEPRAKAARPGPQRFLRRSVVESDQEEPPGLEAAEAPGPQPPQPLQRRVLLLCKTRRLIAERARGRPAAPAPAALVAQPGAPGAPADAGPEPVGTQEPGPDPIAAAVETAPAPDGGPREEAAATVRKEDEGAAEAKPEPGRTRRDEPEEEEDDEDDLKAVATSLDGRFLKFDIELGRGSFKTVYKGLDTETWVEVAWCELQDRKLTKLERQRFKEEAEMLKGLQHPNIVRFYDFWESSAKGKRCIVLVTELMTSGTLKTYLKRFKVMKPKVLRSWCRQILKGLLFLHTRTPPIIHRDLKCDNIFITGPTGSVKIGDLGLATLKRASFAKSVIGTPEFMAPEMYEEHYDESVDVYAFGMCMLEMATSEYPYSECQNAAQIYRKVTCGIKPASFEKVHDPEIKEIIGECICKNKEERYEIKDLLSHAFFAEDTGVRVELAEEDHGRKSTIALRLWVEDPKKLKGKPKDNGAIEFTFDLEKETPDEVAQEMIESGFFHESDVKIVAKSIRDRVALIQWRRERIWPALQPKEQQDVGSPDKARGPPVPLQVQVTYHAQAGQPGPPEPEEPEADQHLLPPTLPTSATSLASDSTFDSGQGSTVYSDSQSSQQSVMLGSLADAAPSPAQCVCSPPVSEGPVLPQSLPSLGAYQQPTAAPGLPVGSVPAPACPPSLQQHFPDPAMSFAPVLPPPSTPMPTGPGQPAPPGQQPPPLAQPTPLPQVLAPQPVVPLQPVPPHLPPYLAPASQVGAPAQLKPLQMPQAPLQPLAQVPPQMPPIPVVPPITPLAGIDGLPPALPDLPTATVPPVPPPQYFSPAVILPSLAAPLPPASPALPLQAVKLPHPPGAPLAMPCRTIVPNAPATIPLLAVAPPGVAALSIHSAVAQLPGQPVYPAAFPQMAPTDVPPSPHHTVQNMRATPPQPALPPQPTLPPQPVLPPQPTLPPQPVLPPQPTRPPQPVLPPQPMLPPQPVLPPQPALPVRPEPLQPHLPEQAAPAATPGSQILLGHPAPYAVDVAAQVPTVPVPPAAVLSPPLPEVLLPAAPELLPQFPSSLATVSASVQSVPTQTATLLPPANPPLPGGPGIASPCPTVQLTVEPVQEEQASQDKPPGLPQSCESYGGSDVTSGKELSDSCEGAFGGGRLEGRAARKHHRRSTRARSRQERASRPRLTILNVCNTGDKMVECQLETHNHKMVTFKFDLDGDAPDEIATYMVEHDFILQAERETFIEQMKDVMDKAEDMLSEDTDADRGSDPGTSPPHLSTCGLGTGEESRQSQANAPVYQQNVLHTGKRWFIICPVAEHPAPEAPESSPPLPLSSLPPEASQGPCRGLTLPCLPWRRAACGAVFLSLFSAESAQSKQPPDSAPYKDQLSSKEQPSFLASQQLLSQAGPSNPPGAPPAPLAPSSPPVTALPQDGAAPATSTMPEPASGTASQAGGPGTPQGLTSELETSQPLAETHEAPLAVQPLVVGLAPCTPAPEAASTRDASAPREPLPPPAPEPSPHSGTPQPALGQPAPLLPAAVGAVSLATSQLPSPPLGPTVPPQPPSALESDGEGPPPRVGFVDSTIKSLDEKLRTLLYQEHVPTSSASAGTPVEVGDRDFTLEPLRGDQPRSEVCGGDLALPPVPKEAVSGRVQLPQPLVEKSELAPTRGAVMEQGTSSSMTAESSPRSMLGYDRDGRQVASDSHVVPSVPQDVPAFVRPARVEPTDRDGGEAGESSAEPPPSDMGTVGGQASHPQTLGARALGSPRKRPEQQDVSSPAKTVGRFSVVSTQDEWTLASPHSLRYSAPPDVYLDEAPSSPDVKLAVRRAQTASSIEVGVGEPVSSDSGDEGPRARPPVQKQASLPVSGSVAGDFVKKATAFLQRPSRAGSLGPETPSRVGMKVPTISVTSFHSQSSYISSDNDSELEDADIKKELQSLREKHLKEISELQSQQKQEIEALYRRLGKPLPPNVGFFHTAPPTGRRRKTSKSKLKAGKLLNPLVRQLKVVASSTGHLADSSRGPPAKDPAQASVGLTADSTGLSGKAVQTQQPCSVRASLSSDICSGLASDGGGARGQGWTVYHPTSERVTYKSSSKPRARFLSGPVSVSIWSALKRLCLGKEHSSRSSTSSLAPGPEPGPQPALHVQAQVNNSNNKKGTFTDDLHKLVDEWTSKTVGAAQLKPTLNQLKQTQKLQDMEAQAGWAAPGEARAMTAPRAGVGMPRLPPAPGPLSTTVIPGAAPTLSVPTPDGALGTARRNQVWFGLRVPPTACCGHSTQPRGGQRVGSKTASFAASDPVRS
BDNF/NT-3 growth factors receptor (Homo sapiens), sequence (Q16620 32-822 limits assumed): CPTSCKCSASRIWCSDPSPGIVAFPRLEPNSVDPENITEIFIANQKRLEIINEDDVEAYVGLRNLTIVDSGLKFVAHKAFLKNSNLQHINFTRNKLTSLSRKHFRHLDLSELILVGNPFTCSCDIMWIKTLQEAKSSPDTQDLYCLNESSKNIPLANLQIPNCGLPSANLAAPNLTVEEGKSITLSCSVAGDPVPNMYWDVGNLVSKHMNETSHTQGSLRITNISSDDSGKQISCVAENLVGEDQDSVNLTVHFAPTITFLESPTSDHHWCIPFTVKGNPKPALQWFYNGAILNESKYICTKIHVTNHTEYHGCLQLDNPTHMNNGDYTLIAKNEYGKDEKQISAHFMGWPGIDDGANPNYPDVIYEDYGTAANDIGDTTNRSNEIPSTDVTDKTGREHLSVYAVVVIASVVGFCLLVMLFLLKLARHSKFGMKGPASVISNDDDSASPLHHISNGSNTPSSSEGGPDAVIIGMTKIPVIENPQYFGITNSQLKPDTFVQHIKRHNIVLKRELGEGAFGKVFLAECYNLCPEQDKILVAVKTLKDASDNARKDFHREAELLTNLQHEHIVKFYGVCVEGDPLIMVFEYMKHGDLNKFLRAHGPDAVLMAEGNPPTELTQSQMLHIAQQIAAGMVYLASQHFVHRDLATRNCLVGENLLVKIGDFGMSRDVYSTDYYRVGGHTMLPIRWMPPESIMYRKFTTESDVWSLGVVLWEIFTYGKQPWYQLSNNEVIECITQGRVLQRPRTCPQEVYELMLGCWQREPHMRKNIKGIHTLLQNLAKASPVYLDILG

As for `Cn1c2ccccc2c2c3c(c4c5ccccc5n(CCC#N)c4c21)CNC3=O`, the residual activity is -12% in test [1]; 8% in test [2]; 8% in [3]; 99% in test [4]; 39% in test [5]; 16% in [6]. The residual activity in test [7] and in test [8] was 97% (inactive) each time.
For the compound `O=C1NC(=O)c2c1c1c3ccccc3[nH]c1n1cncc21`, the residual activity in test [1] was determined as 20%; in [2] it was 71%; in test [3], 79%; in test [4], 103%; in [9], 86%; in test [5], 80%. The residual activity is 70% in test [6], 93% (inactive) in [7], 91% in [10] and 82% (inactive) in [8].
On to `O=C(c1cc2cc(O)ccc2[nH]1)c1cc2cc(O)ccc2[nH]1`, for which the residual activity in test [1] is -12%; in [2], 64%; in [3] it was 22%; in test [4] it was 82%; in test [9], 38%; in [5], 73%. The residual activity in test [6] was 22%; in test [7], 72% (inactive); in [10], 37%; in test [8] it was 83% (inactive).
In the case of `CCOC(=O)c1c(C)[nH]c(/C=C2\C(=O)Nc3ccccc32)c1C`, the residual activity was 45% in test [1]; 97% in test [2]; 91% in test [3]; 76% in [5]; 70% in test [6].
With `COc1cc2nccc(Oc3ccc(NC(=O)Nc4cc(C)on4)c(Cl)c3)c2cc1OC`, the residual activity in test [1] was -10%; in test [2], 98%; in test [3], 45%; in test [4], 97%; in test [9], 99%; in test [7], 103% (inactive). In addition, in test [8], the residual activity was 100% (inactive).
As for `Cc1cc(C)c(/C=C2\C(=O)Nc3ccccc32)[nH]1`, the residual activity was -7% in test [1], 103% in test [2], 98% (inactive) in test [7] and 68% in [10].
As for `CSc1nc(-c2ccc(F)cc2)c(-c2ccnc(NC(C)c3ccccc3)c2)[nH]1` (centres undefined), the residual activity came to 1% in [1], 86% in test [2], 86% in [3] and 93% in test [10].
Turning to `N#C/C(=C\c1ccc(O)c(O)c1)C(=O)NCc1ccccc1`, the residual activity in test [1] was found to be 102%; in [3], 86%; in [9], 85%; in test [6] it was 86%.
As to `c1ccc(-c2cnc(Nc3ccc(OCCN4CCCC4)cc3)s2)cc1`, the residual activity in test [1] was 3%; in [3], 60%; in test [4], 59%; in [9], 16%; in [8] it was 123% (inactive).
Regarding `COc1ccc2c(c1)c(C1=C(c3c[nH]c4ccccc34)C(=O)NC1=O)cn2CCCN(C)C`, the residual activity stood at 43% in test [1]; 73% in test [3]; 101% in test [4]; 82% in test [9]; 100% in [5]; 59% in test [6]. Besides, the figures for the residual activity in test [7], in test [10] and in test [8] were 102% (inactive), 69% and 107% (inactive), respectively.
For the compound `O=c1cc(N2CCOCC2)oc2c(-c3ccccc3)cccc12`, the residual activity in test [3] is 69%.
Turning to `O=c1cc(N2CCNCC2)oc2c(-c3ccccc3)cccc12`, the residual activity in test [3] was 98%; in test [4], 100%; in [9], 95%; in [5] it was 101%; in test [6], 92%; in test [7] it was 95% (inactive). For the same compound, the residual activity in test [10] was 90%.
As to `O=c1c(-c2ccc(F)cc2)c(-c2ccncc2)[nH]n1-c1ccc(Cl)cc1`, the residual activity in [9] is 102%; in test [7] it was 100% (inactive); in test [10], 99%.
Regarding `NC(=O)Nc1sc(-c2ccc(F)cc2)cc1C(N)=O`, the residual activity in test [1] is 2%; in test [4] it was 86%; in test [9] it was 36%; in test [5] it was 69%; in [6], 24%; in test [7], 95% (inactive). The residual activity in test [10] was determined as 52%.
As for `NCCNc1ncc(C(N)=O)c(Nc2cccc(C(F)(F)F)c2)n1`, the residual activity in [1] is 29%; in test [3], 61%; in [5], 82%; in [6], 24%; in test [10], 43%; in [8], 111% (inactive).
Regarding `CC(C)N(CCC(=O)c1ccc2ccccc2c1)Cc1ccccc1`, the residual activity in test [3] was 42%; in [6], 86%; in test [7], 100% (inactive); in test [10], 86%.

The values are drawn from ChEMBL document CHEMBL2218924, “A broad activity screen in support of a chemogenomic map for kinase signalling research and drug discovery” (Biochem J, 2013).
